# Screening results (PubChem)
# Sampled rows, rich in hits. Any-hit rate of the full collection: about 3.5%.
# LmPK inhibitor – LmPK (Leishmania mexicana) enzyme inhibition. 290,000 tested, 0.37% active. Potency, µM (doses to about 57.5 µM), without a hit: at the highest dose activity change, negative = inhibition, most hits filed as inhibitors. purified LmPK, Kinase-Glo ATP luminescence, 1 h; further: on the % scale 0 is the no-effect control and ±100 the full control effect
# Target sequence (Q27686 whole entry, looked up): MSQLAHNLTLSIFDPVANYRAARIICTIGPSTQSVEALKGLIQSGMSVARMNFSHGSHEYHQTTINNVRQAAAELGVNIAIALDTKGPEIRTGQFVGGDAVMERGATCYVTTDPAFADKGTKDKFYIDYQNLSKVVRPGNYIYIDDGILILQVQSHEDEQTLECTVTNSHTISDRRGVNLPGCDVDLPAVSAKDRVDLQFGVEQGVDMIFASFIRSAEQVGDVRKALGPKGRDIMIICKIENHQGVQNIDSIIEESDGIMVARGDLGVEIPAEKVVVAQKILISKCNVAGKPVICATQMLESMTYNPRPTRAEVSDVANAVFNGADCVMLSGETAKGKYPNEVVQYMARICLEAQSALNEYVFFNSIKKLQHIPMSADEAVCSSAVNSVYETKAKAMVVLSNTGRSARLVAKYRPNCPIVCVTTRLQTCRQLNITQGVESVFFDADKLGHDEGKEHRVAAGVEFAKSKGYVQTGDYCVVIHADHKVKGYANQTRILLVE
#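 Purified LmPK (0.1 nM) with 0.5 mM PEP and 0.1 mM ADP in imidazole buffer pH 7.2 with MgCl2/KCl, 1 h at room temperature. ATP formed was read by luciferase luminescence and normalized to no-enzyme and uninhibited controls.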
# TbPYK inhibitor – blocks Trypanosoma brucei pyruvate kinase | Q57TT1 | TbPYK enzyme, Kinase-Glo Plus ATP luminescence, 45 min | Potency, µM (highest dose often 76.8 µM), inactives show top-dose activity, negative = inhibition, actives largely listed as inhibitors | 410,000 tested, 0.12% active; further: on the % scale 0 is the no-effect control and ±100 the full control effect; nearly all actives have a fitted effect of over 50% in size
#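 T. brucei PYK with substrate was exposed to pin-transferred compounds across a concentration series, then started with 130 uM ADP (final). After 45 min at room temperature, Kinase-Glo Plus luminescence was read, normalized and curve-fitted.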
# Sm TGR inh – blocks Schistosoma mansoni thioredoxin glutathione reductase; 360,000 tested, 3% active; Potency, µM (top dose mostly 114 µM), without a hit: at the highest dose activity change, negative = inhibition, actives largely listed as inhibitors; AID 485364; Q962Y6; purified TGR, DTNB reduction, TNB absorbance 405 nm; further: on the % scale 0 is the no-effect control and ±100 the full control effect; nearly all actives have a fitted effect of over 60% in size
#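 First, TGR (20 nM dispensed) and NADPH were mixed with compound. Second, a 15 min room-temperature incubation followed. Third, further NADPH and then DTNB were added to start the reaction. Finally, TNB absorbance was monitored kinetically.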
# FBPA Giardia inh – inhibitors of Giardia lamblia fructose-1,6-bisphosphate aldolase; AID 2451; purified Giardia FBPA; A8B2U2; Potency, µM (doses to about 59.6 µM), for the others: at the highest dose activity, negative = inhibition, hits mostly inhibitors; 290,000 tested, 0.71% active; further: on the % scale 0 is the no-effect control and ±100 the full control effect; nearly all actives have a fitted effect of over 55% in size
#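 Giardia FBPA (40 nM reagent) was preincubated 10 min at RT with compound (up to 57.5 uM final), then substrate plus GAPDH/TPI/NAD/arsenate coupling system with diaphorase/resazurin was added; resorufin fluorescence (525/598 nm) was read after 20 min.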
# RE007 growth inh – less growth of the S. pombe RE007 Vpr strain. 360,000 tested, 0.21% active. Potency, µM (series often up to 92.2 µM), without a hit: at the highest dose activity change, negative = less growth, hits mostly inhibitors. AID 651644. S. pombe RE007 Vpr strain, BacTiter-Glo ATP luminescence, 24 h; active means well fitted falling curve with a large enough effect; inconclusive means small, poorly fitted or top-dose-only effect; inactive means no such curve, though single readings can be large or run the other way; further: on the % scale 0 is the no-effect control and ±100 the full control effect; nearly all actives have a fitted effect of over 50% in size
#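 Fission yeast strain RE007, carrying one chromosomally integrated HIV-1 vpr copy, was seeded at OD 0.01 in PMG+AL medium with 23 nL pinned compound. After 24 h at 30 °C and 99% humidity, viability was read by BacTiter-Glo luminescence.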
# NS1 function inh – blocks influenza NS1 protein function | Potency, µM (highest dose often 46.1 µM), for the others: at the highest dose activity, positive = more growth | 270,000 tested, 0.4% active | AID 2326; calls by dose curve; further: actives are rising curves; nearly all actives have a fitted effect of over 50% in size
#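 Compounds were scored for reversing the slow growth caused by influenza A NS1 in S. cerevisiae, measured by optical density at 600 nm. Assay medium contained 2% galactose at pH 6.0; NS1-free yeast of the same strain were the positive control.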
# Active calls of the source: *; u = inconclusive; x = no result shown; [ ] = dose if it differs, or a comment. Unless noted, the call rests on the fitted dose curve; in most records, active means well fitted curve in the direction sought with a large enough effect; inconclusive means small, poorly fitted or top-dose-only effect, or another doubt; inactive means no such curve, though single readings can be large; an effect the other way counts as inactive or inconclusive. Potency means the concentration at half of the fitted maximal effect.
SMILES,LmPK inhibitor,TbPYK inhibitor,Sm TGR inh,FBPA Giardia inh,RE007 growth inh,NS1 function inh
O=C(NCCc1csc(-c2cccnc2)n1)c1ccc(Br)o1,1%,-20%,28µM*,-20%,-10%,-36%
CCC(c1nnnn1CCc1ccccc1)N(Cc1ccco1)Cc1cc2cc(C)cc(C)c2[nH]c1=O (stereo not drawn),2%,-2%,56µM*,-10%,7%,2%
CCC(c1nnnn1CCc1ccccc1)N(Cc1ccco1)Cc1cc2c(C)ccc(C)c2[nH]c1=O (stereo not drawn),-2%,-1%,u,-9%,3%,u
O=c1sc2ccccc2c(=O)n1Cc1ccccc1F,1%,-3%,3%,1%,-5%,x
C[N+]1(C)[C@@H]2CC[C@H]1CC(OC(=O)[C@@H](CO)c1ccccc1)C2 (stereo partly drawn),1%,-20%,8.9µM*,-12%,x,-2%
O=C(Nc1cc(C(F)(F)F)ccc1N1CCOCC1)c1ccncc1,x,-2%,x,x,6%,x
Cc1ccccc1-c1nc(CS(=O)CC(=O)NCc2ccc3c(c2)OCO3)c(C)o1 (stereo not drawn),0%,-4%,u,x,-9%,2%
Cc1ccc(C)n1-c1cccc(C(=O)O)c1,17%,x,8.9µM*,-25%,x,18%
Cc1ccc(CNC(=O)C2CC3Cn4c(nc5cc6ccccc6cc54)C3N2C)o1 (stereo not drawn),-2%,2%,45µM*,-9%,-16%,0%
O=c1c2ccc(F)cc2sn1-c1ccccc1,x,10µM*,x,x,-70%,x
Oc1ccc2ccccc2c1CNc1ccc(Br)cc1,4%,-16%,0.63µM*,-9%,-14%,9%
O=C(NCCc1csc(-c2ccccc2)n1)c1ccc(Br)o1,3%,0%,6%,0%,-7%,-23%
O=C(CSc1nnc(Nc2ccccc2F)s1)NCc1ccco1,-4%,-9%,50µM*,-17%,9%,-5%
CCC(=Nc1ccc(N)cc1)C1=C(O)C(C(=O)OC)C(C)(C)CC1=O (stereo not drawn),-11%,6%,u,1.1µM*,1%,-39%
CCOC(=O)C(NS(=O)(=O)c1ccccc1)(C(F)(F)F)P(=O)(OCC(C)C)OCC(C)C (stereo not drawn),9%,-7%,18µM*,-1%,9%,5%
Cc1ccc(C)c(NC(=O)CSc2n[nH]c(-c3ccncc3)n2)c1,4%,-1%,-1%,-13%,-1%,4%
COc1cccc(CNC(=O)c2cc(C)nc3c2c(C)nn3-c2ccc(C)cc2)c1,x,3%,1%,x,x,x
CCc1ccccc1N(C)C(=O)Cc1c(C(=O)O)c(C)cn1C,x,-10%,5%,x,x,x
CC(C)S(=O)(=O)c1oc(-c2cccs2)nc1S(=O)(=O)c1ccc(F)cc1,x,-4%,0.89µM*,x,x,x
CN(C)C1C(=O)C(C(N)=O)=C(O)C2(O)C(=O)C3=C(O)c4c(O)cccc4C(C)(O)C3C(O)C12 (stereo not drawn),-5%,-21%,32µM*,u,4%[18.4 µM],8%
CN1/C(=C\C(=O)COC(=O)c2ccco2)C(C)(C)c2ccccc21,-4%,6%,-32%,-11%,1%,x
Cc1ccc(N2C(N)=C(C#N)C(c3cccnc3)C3=C2CC(C)(C)CC3=O)cc1 (stereo not drawn),-1%,-1%,40µM*,-27%,22%,5%
CNC(=O)C1CCC(Cn2c(=O)c3sccc3n(CC(=O)NCc3cccc(OC)c3)c2=O)CC1 (stereo not drawn),x,0%,0%,x,x,x
Cc1ccccc1N1CCN(S(=O)(=O)CC23CCC(CC2NC(=O)C(N)CCS(C)(=O)=O)C3(C)C)CC1 (stereo not drawn),x,x,x,-3%,x,x
COc1cc(/C=C/[N+](=O)[O-])ccc1OC(=O)c1cccnc1,-4%,u,1.8µM*,-20%,8.9µM*,-98%
CC1=CC(=C2C(=O)c3ccccc3C2=O)C=C(C)N1Cc1ccco1,-8%,-10%,40µM*,-14%,-13%,-43%
COc1ccc(-n2cc(-c3ccccc3)[nH]c2=S)cc1,u,u,3%,2%,15%,-19%
Cc1nc2nc(SCC(=O)NCCc3ccccc3)nn2c(C)c1Cc1c(F)cccc1Cl,x,-4%,-6%,x,x,x
COc1ccccc1OCC#CCN1CCCC1,-2%,0%,x,u,-8%,0%
